Records with an inconclusive call do not appear. Calls of active or inactive are those of the source. Unless noted, calls come from the whole dose curve; as a rule, active = well fitted curve in the direction sought with a large enough effect in the repeat runs; inconclusive = weak or mixed curves; inactive = no such curve, though single readings can be large; an effect the other way counts as inactive or inconclusive.
Experiments:
[1] = qHTS assay to identify small molecule antagonists of the estrogen related receptor (ERR) signaling pathway from Tox21 library - cell viability counter screen (AID 1224834); note: nearly all actives have a fitted effect of over 30% in size
Summary of the method: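 CellTiter-Fluor fluorescence measured; ERR cells; 17.5 h compound incubation at 37 C; 30 min reagent step.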

[2] = qHTS assay to identify small molecule agonists of the constitutive androstane receptor (CAR) signaling pathway - cell viability counter screen (AID 1224836); note: nearly all actives have a fitted effect of over 45% in size
Summary of the method: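 Compound titrations (15 concentrations) went onto HepG2-CYP2B6-hCAR cells 4 h after seeding, alongside PK11195 at a final 0.75 uM; a 23 h, 37 C/5% CO2 incubation preceded CellTiter-Fluor viability measurement.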

[3] = qHTS assay to identify small molecule antagonists of the constitutive androstane receptor (CAR) signaling pathway - cell viability counter screen (AID 1224837); note: nearly all actives have a fitted effect of over 45% in size
Summary of the method: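 Using CellTiter-Fluor, viability is scored in HepG2 cells stably carrying hCAR and a 2.2kb CYP2B6 reporter after 23 hr compound exposure across 15 concentrations, with CITCO present at 50 nM.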

[4] = target: Nuclear receptor subfamily 1 group I member 3 (Homo sapiens) (UniProt Q14994); assay: qHTS assay to identify small molecule antagonists of the constitutive androstane receptor (CAR) signaling pathway (AID 1224838);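 note: HepG2 cells stably expressing hCAR with CYP2B6 luciferase reporter stimulated by CITCO; nearly all actives have a fitted effect of over 40% in size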
Sequence of Nuclear receptor subfamily 1 group I member 3 (Homo sapiens) (Q14994 whole entry, looked up): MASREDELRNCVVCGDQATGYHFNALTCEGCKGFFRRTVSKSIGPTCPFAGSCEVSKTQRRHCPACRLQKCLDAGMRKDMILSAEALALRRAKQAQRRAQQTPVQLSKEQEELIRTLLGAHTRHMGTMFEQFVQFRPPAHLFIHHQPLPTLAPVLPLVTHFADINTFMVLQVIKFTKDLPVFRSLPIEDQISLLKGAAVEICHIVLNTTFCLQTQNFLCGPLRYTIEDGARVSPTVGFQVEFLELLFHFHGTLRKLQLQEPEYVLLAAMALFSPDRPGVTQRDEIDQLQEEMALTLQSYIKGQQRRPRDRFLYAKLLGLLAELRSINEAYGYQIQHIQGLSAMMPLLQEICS
Summary of the method: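 Reporter luminescence was quantified after 24 h exposure of hCAR/CYP2B6-2.2kb double-stable HepG2 cells to compounds at 15 concentrations in the presence of 50 nM CITCO final.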

[5] = target: Nuclear receptor subfamily 1 group I member 3 (Homo sapiens) (UniProt Q14994); assay: qHTS assay to identify small molecule agonists of the constitutive androstane receptor (CAR) signaling pathway (AID 1224839); note: nearly all actives have a fitted effect of over 15% in size; note: potency is the fitted concentration of half-maximal effect;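 for activation: HepG2 cells stably carrying human CAR and a CYP2B6 luciferase reporter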
Summary of the method: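 In this screen, CAR-driven CYP2B6 promoter activity is measured by luminescence in HepG2-CYP2B6-hCAR cells after 24 h with test compounds and 0.75 uM PK11195 (final concentration).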

[6] = target: Thyrotropin receptor (Homo sapiens) (UniProt P16473); assay: qHTS assay to identify small molecule agonists of the thyroid stimulating hormone receptor (TSHR) signaling pathway (AID 1224843; calls by dose curve; note: nearly all actives have a fitted effect of over 45% in size)
Sequence of Thyrotropin receptor (Homo sapiens) (P16473 whole entry, looked up): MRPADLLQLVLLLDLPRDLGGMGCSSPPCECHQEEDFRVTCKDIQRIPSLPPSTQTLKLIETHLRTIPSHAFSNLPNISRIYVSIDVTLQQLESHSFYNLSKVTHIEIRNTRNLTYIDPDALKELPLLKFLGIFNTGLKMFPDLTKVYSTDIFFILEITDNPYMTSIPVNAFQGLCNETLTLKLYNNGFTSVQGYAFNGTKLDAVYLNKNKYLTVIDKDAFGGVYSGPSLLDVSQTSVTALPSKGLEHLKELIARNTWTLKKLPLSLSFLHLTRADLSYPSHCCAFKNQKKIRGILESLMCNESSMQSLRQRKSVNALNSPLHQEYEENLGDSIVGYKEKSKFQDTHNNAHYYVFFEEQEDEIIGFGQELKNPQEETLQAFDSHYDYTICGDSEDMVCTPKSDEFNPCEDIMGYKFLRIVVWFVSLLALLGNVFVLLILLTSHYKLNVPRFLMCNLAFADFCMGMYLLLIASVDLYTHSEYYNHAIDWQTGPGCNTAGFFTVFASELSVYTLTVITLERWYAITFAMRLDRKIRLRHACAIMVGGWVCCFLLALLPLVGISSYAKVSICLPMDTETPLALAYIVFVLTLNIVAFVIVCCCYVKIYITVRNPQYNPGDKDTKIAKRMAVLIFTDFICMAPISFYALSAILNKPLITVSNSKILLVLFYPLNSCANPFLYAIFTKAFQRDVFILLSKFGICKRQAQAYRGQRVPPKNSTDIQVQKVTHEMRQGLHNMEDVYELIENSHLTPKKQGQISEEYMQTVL
Summary of the method: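 Cell line HEK293 with TSHR; density 800/well. Exposure 30 min RT. Readout HTRF cAMP (cAMP-d2/anti-cAMP-cryptate), 1 h RT before reading.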

[7] = qHTS assay to identify small molecule agonists of H2AX (AID 1224845; active = well fitted activation curve with a large enough effect in the signal ratio in the repeat runs, not every such curve was filed as active; the % refers to the signal ratio)
Summary of the method: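 Wild-type CHO-K1 cells plated overnight, then exposed 3 hr at 37C to compounds at 15 concentrations (0.76% DMSO). Lysed, then HTRF anti-pH2AX(S139)-cryptate/anti-H2AX-d2 detection after 24 hr at room temperature; emissions 665 and 620 nm.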

[8] = qHTS assay to identify small molecule agonists of H2AX - cell viability counter screen (AID 1224847; calls by dose curve; note: top concentration of the series differs between compounds; nearly all actives have a fitted effect of over 30% in size)
Summary of the method: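 Read-out: CellTiter-Glo luminescence, 30 min RT. Cells: wild-type CHO-K1, 1000/well, 10% FBS, plated overnight at 37C. Treatment: 15 concentrations, 3 hr, 37C, 0.76% DMSO.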

[9] = qHTS RealTime-Glo MT Cell Viability Assay in HepG2 cells - 24 hour (AID 1224867); note: nearly all actives have a fitted effect of over 50% in size
Summary of the method: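 Real-time, nonlytic viability: 600 HepG2 cells/well mixed with NanoLuc enzyme plus prosubstrate; 5 h settle, compound (DMSO) added by pintool; luminescence monitored over 40 h at 37 C.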

[10] = A CellTox Green Cytotoxicity Assay to monitor cytotoxicity in HEK293 cells - 0 hour (AID 1224869); note: nearly all actives have a fitted effect of over 50% in size
Summary of the method: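 Seeding of HEK293 cells together with cytotoxicity dye preceded a 5 h incubation at 37 C/5% CO2. Test compounds in DMSO were then added and fluorescence monitored across 40 h.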

[11] = qHTS assay to identify small molecule antagonists of the estrogen related receptor signaling pathway with the pleiotropic PPARgamma coactivator (PGC) from Tox21 10K library - cell viability counter screen (AID 1224840; active = well fitted cell-killing curve with a large enough effect in the repeat runs, not every such curve was filed as active; note: nearly all actives have a fitted effect of over 40% in size)
Summary of the method: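 Here the PGC/ERR cells serve as a cytotoxicity control: they are exposed to compounds for 17.5 hours at 37 C, and live-cell signal is quantified using CellTiter-Fluor fluorescence.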

[12] = qHTS assay to identify small molecule agonists of the hypoxia (HIF-1) signaling pathway - cell viability counter screen (AID 1224844; calls by dose curve; note: nearly all actives have a fitted effect of over 50% in size)
Summary of the method: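 Multiplexed with the HRE beta-lactamase assay, this viability read used CellTiter-Glo luminescence (30 min, RT) on HRE-bla ME-180 cells treated 17 hrs with compounds in 0.5% dialyzed FBS medium.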

[13] = qHTS RealTime-Glo MT Cell Viability Assay in HEK293 cells - 32 hour (AID 1224868); note: nearly all actives have a fitted effect of over 50% in size; note: potency is the fitted concentration of half-maximal effect
Summary of the method: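 Cells + reagent dispensed (600 cells/well, HEK293) → 5 h at 37 C/5% CO2 → 23 nL compound in DMSO pinned → 40 h at 37 C → luminescence read at 0, 8, 16, 24, 32, 40 h.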

[14] = qHTS assay to identify small molecule agonists of the hypoxia (HIF-1) signaling pathway (AID 1224846; active = well fitted activation curve with a large enough effect in the signal ratio in the repeat runs, not every such curve was filed as active; the % refers to the signal ratio)
Summary of the method: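 Hypoxia-pathway activation was scored as increased beta-lactamase from an HRE-controlled reporter in ME-180 cells; plated at 2,000 cells per well with 0.5% dialyzed FBS, they were exposed 17 hrs to compounds and then given CCF4-AM.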

[15] = target: Luciferin 4-monooxygenase (Photinus pyralis) (UniProt P08659); assay: qHTS assay to identify small molecule inhibitors of firefly luciferase (AID 1224835); note: nearly all actives have a fitted effect of over 25% in size; note: potency is the fitted concentration of half-maximal effect
Sequence of Luciferin 4-monooxygenase (Photinus pyralis) (P08659 whole entry, looked up): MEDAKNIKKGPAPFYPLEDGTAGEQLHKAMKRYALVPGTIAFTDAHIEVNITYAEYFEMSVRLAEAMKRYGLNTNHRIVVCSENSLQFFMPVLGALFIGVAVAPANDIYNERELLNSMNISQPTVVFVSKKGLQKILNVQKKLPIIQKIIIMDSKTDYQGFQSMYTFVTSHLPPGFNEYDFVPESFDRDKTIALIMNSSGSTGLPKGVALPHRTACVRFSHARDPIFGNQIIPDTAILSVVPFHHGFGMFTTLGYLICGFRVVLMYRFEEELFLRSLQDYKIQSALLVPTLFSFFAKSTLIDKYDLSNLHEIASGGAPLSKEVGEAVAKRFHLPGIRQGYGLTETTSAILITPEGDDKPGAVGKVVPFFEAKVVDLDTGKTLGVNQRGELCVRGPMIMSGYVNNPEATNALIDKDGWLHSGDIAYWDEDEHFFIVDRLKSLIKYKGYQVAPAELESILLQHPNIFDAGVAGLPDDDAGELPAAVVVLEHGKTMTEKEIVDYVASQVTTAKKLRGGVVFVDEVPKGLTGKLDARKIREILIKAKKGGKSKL
Summary of the method: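 Quantitative HTS format; KM concentrations of both substrates. Purified P. pyralis FLuc activity quantified from luminescence images.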

[16] = qHTS assay to identify small molecule antagonists of the estrogen related receptor signaling pathway with the pleiotropic PPARgamma coactivator (PGC) from Tox21 10K library (AID 1224841; call rule not given here)
Summary of the method: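 Each well held 2,000 PGC/ERR cells, pre-incubated six hours (37 C, 5% CO2). Test substances in DMSO were added by pin tool and left for 18 h at 37 C before luciferase detection by One-Glo.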

[17] = qHTS assay to identify small molecule agonists of the estrogen related receptor signaling pathway with the pleiotropic PPARgamma coactivator (PGC) from Tox21 10K library (AID 1224842); note: nearly all actives have a fitted effect of over 15% in size
Summary of the method: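 PGC/ERR reporter cells (NTP line) were seeded 2,000 per well, rested 6 h at 37 C/5% CO2, then pin-dosed with compounds in DMSO for 18 h at 37 C; luciferase read by One-Glo luminescence after 30 min at room temperature.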

[18] = qHTS assay to identify small molecule antagonists of the estrogen related receptor (ERR) signaling pathway from Tox21 library (AID 1224848); note: nearly all actives have a fitted effect of over 50% in size
Summary of the method: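 Screening used an ERR reporter line supplied by NTP, exposed for 18 h at 37 C to library compounds delivered in DMSO. Signal was luciferase luminescence developed with ONE-Glo at room temperature for 30 min.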

[19] = qHTS assay to identify small molecule agonists of the estrogen related receptor (ERR) signaling pathway from Tox21 library (AID 1224849; calls by dose curve; note: nearly all actives have a fitted effect of over 15% in size); conditions: ERR reporter cell line, ONE-Glo luciferase, 18 h; at 92.4 µM (top of the series) unless noted
Summary of the method: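 Six hours post-seeding at 37 C/5% CO2, ERR cells receive DMSO-solubilised compounds; after 18 h at 37 C, ONE-Glo reagent is applied and luminescence recorded.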
% is set by controls: 0 for no effect and ±100 for the full control effect.

CCCCCN(CCCCC)C(=O)C(CCC(=O)O)NC(=O)c1ccc(Cl)c(Cl)c1 (centres undefined)
inactive: Potency [1] | outcome [2] | outcome [3] | Potency [4] | Potency [5] | outcome [6] | outcome [7] | Potency [8] | outcome [9] | Potency [10]

C[C@H](O)C(=O)Nc1c(I)c(C(=O)NC(CO)CO)c(I)c(C(=O)NC(CO)CO)c1I
inactive: Potency [1] | outcome [3] | Potency [4] | Potency [5] | outcome [11] | outcome [6] | Potency [12] | outcome [7] | Potency [8] | outcome [9] | Potency [13] | Potency [10]

CCCCCCCCCCC1CO1 (centres undefined)
inactive: Potency [1] | outcome [2] | outcome [3] | Potency [4] | Potency [5] | outcome [6] | Potency [12] | outcome [7] | outcome [14] | Potency [8] | outcome [9] | Potency [13] | Potency [10]

O=c1[nH]c(=O)n([C@H]2O[C@H](CO)[C@@H](O)[C@@H]2O)cc1/C=C\Br
inactive: Potency [1] | outcome [3] | Potency [4] | Potency [5] | outcome [11] | Potency [12] | outcome [7] | outcome [14] | Potency [8] | outcome [9] | Potency [13] | Potency [10]

Cc1ccc(N)cc1[N+](=O)[O-]
inactive: Potency [15] | outcome [2] | outcome [3] | Potency [4] | Potency [5] | outcome [11] | outcome [6] | Potency [12] | outcome [7] | outcome [14] | outcome [9] | Potency [10]

CSc1nc(NC2CC2)nc(NC(C)(C)C)n1
active: Potency [5] 17.2 µM | Potency [13] 24.5 µM
inactive: Potency [1] | outcome [2] | outcome [3] | Potency [4] | Potency [12] | outcome [7] | outcome [14] | outcome [9] | Potency [10]

Nc1nc2c(ncn2CCC(CO)CO)c(=O)[nH]1
inactive: Potency [1] | outcome [2] | outcome [3] | outcome [11] | Potency [16] | Potency [17] | outcome [6] | Potency [12] | outcome [14] | Potency [8] | Potency [18] | activity change, positive = activation [19] -1.99% [at 42.5 µM] | outcome [9] | Potency [13] | Potency [10]

N#CC1(O)CCCCC1
inactive: Potency [15] | outcome [2] | outcome [3] | Potency [4] | Potency [5] | outcome [11] | Potency [16] | Potency [17] | outcome [6] | Potency [12] | outcome [14] | Potency [8] | Potency [18] | activity change, positive = activation [19] 7.59% | outcome [9] | Potency [13] | Potency [10]

CCc1cc(S(=O)(=O)O)c2cc(C(C)C)cccc1-2
inactive: Potency [1] | outcome [2] | outcome [3] | outcome [11] | outcome [6] | Potency [12] | outcome [14] | Potency [8] | outcome [9] | Potency [13] | Potency [10]

CCCOCC(C)OCC(C)O (centres undefined)
inactive: Potency [1] | outcome [2] | outcome [3] | outcome [11] | Potency [16] | Potency [17] | outcome [6] | Potency [12] | outcome [14] | Potency [8] | Potency [18] | activity change, positive = activation [19] 1.4% | Potency [13] | Potency [10]

[O-][N+](=Nc1ccccc1)c1ccccc1
active: Potency [5] 30.6 µM
inactive: Potency [1] | outcome [2] | outcome [3] | Potency [4] | outcome [11] | outcome [7] | outcome [14] | Potency [8] | outcome [9] | Potency [13] | Potency [10]

O=C(O)CCNC(=O)c1ccc(N=Nc2ccc(O)c(C(=O)O)c2)cc1
inactive: outcome [2] | outcome [3] | Potency [4] | Potency [5] | outcome [11] | outcome [6] | Potency [12] | outcome [14] | Potency [8] | outcome [9] | Potency [13] | Potency [10]
active: Potency [15] 30.9 µM

CCC(=O)Nc1cccc(N)c1
inactive: Potency [1] | outcome [2] | outcome [3] | Potency [4] | Potency [5] | Potency [16] | Potency [17] | outcome [6] | Potency [12] | outcome [7] | outcome [14] | Potency [18] | activity change, positive = activation [19] -10.7% | Potency [10]

C1CCCCCCCCCCC1
inactive: viability change, negative = cytotoxic [1] 0.43% [at 19 µM] | viability change, negative = cytotoxic [2] -17.1% [at 19 µM] | activity change, negative = cytotoxicity [3] -6.25% [at 19 µM] | activation [17] 0.749% [at 19 µM] | activation [6] -4.17% [at 19 µM] | activity change, negative = cytotoxicity [12] 3.97% [at 15.8 µM] | activation (H2AX phosphorylation) [7] 1.29% [at 31.6 µM] | activation [14] 0.351% [at 15.8 µM] | activity, negative = inhibition [18] -2.47% [at 19 µM] | activity change, positive = activation [19] -0.61% [at 19 µM] | activity change, negative = cytotoxicity [9] 3.08% [at 15.8 µM] | cytotoxicity [10] -14.8% [at 15.8 µM]

OCC(O)[C@@H](O)[C@H](O)[C@H](O)CO[C@H]1O[C@H](CO)[C@@H](O)[C@H](O)[C@H]1O (some centres undefined)
inactive: Potency [1] | outcome [2] | outcome [3] | outcome [6] | Potency [12] | outcome [14] | Potency [8] | outcome [9] | Potency [13] | Potency [10]

CC(=O)N[C@@H](CCC(N)=O)C(=O)O
inactive: Potency [1] | outcome [2] | outcome [3] | Potency [5] | Potency [12] | outcome [7] | outcome [14] | Potency [8] | outcome [9] | Potency [13] | Potency [10]

From PubChem BioAssay (Tox21)
